High-throughput results deposited in PubChem BioAssay by National Center for Advancing Translational Sciences (NCATS).
DT40 TDP1 no CPT = qHTS for Inhibitors of human tyrosyl-DNA phosphodiesterase 1 (TDP1): qHTS in cells in absence of CPT; DT40 Tdp1-/- hTDP1 cells, no CPT, ATP luminescence, 48 h; Potency, µM (top dose mostly 46.2 µM), inactives show at the top dose activity change, negative = growth inhibition, most hits filed as inhibitors; 15% of 420,000 active; further: potency means the concentration at half of the fitted maximal effect; nearly all actives have a fitted effect of over 55% in size
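Growth kinetics read by CellTiter-Glo luminescence after ≥48 hr at 37 °C. Cells: DT40 Tdp1-/- stably carrying human TDP1, 400 per well, compound exposure in the absence of CPT (DMSO vehicle).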
CtBP-E1A inh = inhibitors of CtBP/E1A interaction; AlphaScreen GST-E1A/His-CtBP binding, 1536-well; active compounds read low; AID 651724; 0.49% of 340,000 active; activity change, % (concentration not given with the values); in the data active means activity change below about -65%; inconclusive means mostly about -30% to -63%
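GST-E1A and His-tagged CtBP (125 nM each as 5X stock) were preincubated with pin-transferred compound for 2 h at 37 °C in the dark, then glutathione donor and nickel acceptor beads were added for 1 h before AlphaScreen reading.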
Six1-Eya2 inh = inhibitors of human Six1/Eya2 interaction; AlphaScreen GST-Six1/His-Eya2 binding, biochemical; active compounds read low; activity change, % (no concentration beside the values); 0.56% of 360,000 active; AID 651725; in the data active means activity change below about -65%; inconclusive means mostly about -30% to -63%
Target sequence (O00167 whole entry, looked up): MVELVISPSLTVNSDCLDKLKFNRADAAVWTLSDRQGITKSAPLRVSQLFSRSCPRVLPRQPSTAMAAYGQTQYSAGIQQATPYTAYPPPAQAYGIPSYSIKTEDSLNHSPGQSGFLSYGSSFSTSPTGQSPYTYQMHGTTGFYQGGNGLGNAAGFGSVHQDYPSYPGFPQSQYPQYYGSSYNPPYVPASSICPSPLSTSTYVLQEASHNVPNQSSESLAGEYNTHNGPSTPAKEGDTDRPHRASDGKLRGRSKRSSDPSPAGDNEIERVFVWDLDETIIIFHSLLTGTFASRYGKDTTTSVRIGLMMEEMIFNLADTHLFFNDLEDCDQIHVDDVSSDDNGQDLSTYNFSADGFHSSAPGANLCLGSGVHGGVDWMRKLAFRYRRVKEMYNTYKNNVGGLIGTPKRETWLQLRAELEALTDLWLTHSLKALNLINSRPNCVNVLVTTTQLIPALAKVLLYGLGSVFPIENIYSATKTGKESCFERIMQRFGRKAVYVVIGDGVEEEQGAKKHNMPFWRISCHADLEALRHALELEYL
Target sequence (Q15475 whole entry, looked up): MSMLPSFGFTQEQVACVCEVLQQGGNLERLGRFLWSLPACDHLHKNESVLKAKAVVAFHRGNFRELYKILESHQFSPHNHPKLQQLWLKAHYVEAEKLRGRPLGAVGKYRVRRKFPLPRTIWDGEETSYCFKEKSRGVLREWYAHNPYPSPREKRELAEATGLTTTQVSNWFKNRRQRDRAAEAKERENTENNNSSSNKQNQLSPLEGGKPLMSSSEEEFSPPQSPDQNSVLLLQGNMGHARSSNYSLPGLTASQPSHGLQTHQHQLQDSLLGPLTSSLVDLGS
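AlphaScreen with GST-Six1 and His-Eya2 (5X mix: 250 nM and 500 nM), glutathione donor and nickel acceptor beads; buffer 50 mM Tris pH 8.0, 300 mM NaCl, 1 mM TCEP; 1 h at 37 C in the dark.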
IL1B secr inh = inflammasome signaling inhibition, IL-1 beta readout; THP-1 LPS/ATP IL-1B secretion, AlphaLISA, 16 h; active compounds read low; activity change, % at 57.5 µM; 4.7% of 360,000 active; in the data active means activity change below about -50%; inconclusive means mostly about -30% to -49%
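Secreted IL-1B measured by AlphaLISA bead assay after 16 h compound exposure of THP-1 cells; compounds (final up to 57.5 uM) added 1 h before LPS (250 ng/mL) and ATP (1.25 mM) stimulation; lower signal means less secretion.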
DT40 TDP1 CPT = DT40-hTDP1 cell growth loss with CPT; chicken DT40 Tdp1-/-;hTDP1 cells + 20 nM CPT, ATP luminescence, 48 h; Potency, µM (top dose mostly 46.2 µM), for inactives: at the top dose activity change, negative = growth inhibition, most hits filed as inhibitors; 12% of 420,000 active; further: potency means the concentration at half of the fitted maximal effect; nearly all actives have a fitted effect of over 55% in size
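Cell growth measured by CellTiter-Glo luminescence after a minimum 48 h, 37 C compound exposure with 20 nM CPT in Tdp1-knockout DT40 cells stably expressing hTDP1, seeded 400/well; qHTS titration format.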
TDP1 block = inhibitors of human tyrosyl-DNA phosphodiesterase TDP1; Q9NUW8; recombinant TDP1, AlphaScreen DNA substrate cleavage; Potency, µM (top dose mostly 130 µM), without a hit: top-dose activity change, negative = inhibition, hits mostly inhibitors; 0.28% of 350,000 active; further: potency means the concentration at half of the fitted maximal effect; nearly all actives have a fitted effect of over 40% in size
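Recombinant human Tdp1 (E. coli-expressed, 1 nM final) preincubated with compounds 15 min at room temperature, then 5'-biotin/3'-phosphotyrosine-FITC DNA substrate (15 nM final) added for 5 min. AlphaScreen beads (10 ug/ml final) added 10 min; cleavage lowers signal.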
An asterisk follows results filed as active; [ ] = another dose, or the depositor's remark. Only some compounds are listed: those with a hit (about 18% of all), similar ones and a draw of the others. Unless noted, the call rests on the fitted dose curve; in most records, active means well fitted curve in the direction sought with a large enough effect; inconclusive means small, poorly fitted or top-dose-only effect, or another doubt; inactive means no such curve, though single readings can be large; an effect the other way counts as inactive or inconclusive. On the % scale 0 is the no-effect control and ±100 the full control effect.

`NC(=O)CC(NC(=O)c1ccccc1)c1ccc(N2CCC(Cc3ccccc3)CC2)c([N+](=O)[O-])c1` (centres undefined) gave DT40 TDP1 no CPT 5.2µM*, CtBP-E1A inh -9, Six1-Eya2 inh -18, IL1B secr inh -20 and DT40 TDP1 CPT 7.3µM*.
O=C(NCC1CC1)c1onc(CSc2nc3ccccc3[nH]2)c1C(=O)NCC1CC1 was read as DT40 TDP1 no CPT inconclusive, CtBP-E1A inh -8, Six1-Eya2 inh -3, IL1B secr inh -12 and DT40 TDP1 CPT 21µM*.
`COc1cc(-c2nc3c[n+](CC(=O)c4ccccc4)ccc3n2C)cc(OC)c1OC` gave DT40 TDP1 no CPT -2%, CtBP-E1A inh 17, Six1-Eya2 inh 0, IL1B secr inh 5, DT40 TDP1 CPT 4% and TDP1 block -8%.
Cc1ccc(C(=O)COC(=O)C2C3C=CC(C3)C2C(=O)OCC(=O)c2ccc(C)c(C)c2)cc1C (centres undefined) was read as DT40 TDP1 no CPT inconclusive, CtBP-E1A inh 11, Six1-Eya2 inh 10, IL1B secr inh -53*, DT40 TDP1 CPT inconclusive and TDP1 block 4%.
Screening COc1ccc(CCNC(=S)N2CCN(S(=O)(=O)c3ccc(C)cc3)CC2)cc1 returned DT40 TDP1 no CPT -10%, CtBP-E1A inh -12, Six1-Eya2 inh -15, IL1B secr inh 1, DT40 TDP1 CPT 0% and TDP1 block 0%.
`COC(=O)c1c(NC(=O)COc2cccc(C(F)(F)F)c2)sc2c1CCCC2` gave DT40 TDP1 no CPT inconclusive, DT40 TDP1 CPT -18% and TDP1 block 6%[2.28 µM].
COc1cc(/C=N/NC(=O)c2cccc3ccccc23)ccc1OCC(N)=O was read as DT40 TDP1 no CPT 5.8µM*, CtBP-E1A inh -14, Six1-Eya2 inh inconclusive, IL1B secr inh 65 and DT40 TDP1 CPT inconclusive.
`CCCN(CC#CC(O)(c1ccccc1)c1cccnc1)CCC` (centres undefined) gave DT40 TDP1 no CPT -2%, CtBP-E1A inh 5, Six1-Eya2 inh -2, IL1B secr inh -6, DT40 TDP1 CPT -17% and TDP1 block 0%.
For Cc1ccc(NS(=O)(=O)c2cccc(Cl)c2)cc1C the results were TDP1 block -4%.
COc1ccc(CN2C(=O)C(C)Nc3ncnc(N4CCN(c5ccccc5)CC4)c32)cc1 (centres undefined) was read as DT40 TDP1 no CPT inconclusive, CtBP-E1A inh -16, Six1-Eya2 inh -19, IL1B secr inh -26, DT40 TDP1 CPT inconclusive and TDP1 block 6%.
For Cc1ccc(C(=O)Nc2cccc(C(F)(F)F)c2)cc1Nc1cnccn1 the results were DT40 TDP1 no CPT 16µM*, CtBP-E1A inh -3, Six1-Eya2 inh 9, IL1B secr inh 11, DT40 TDP1 CPT 23µM* and TDP1 block 2%.
For CCOC(=O)OC(C)OC(=O)C1N2C(=O)C(NC(=O)C(N)c3ccccc3)C2SC1(C)C (centres undefined) the results were DT40 TDP1 no CPT 1%, DT40 TDP1 CPT -20% and TDP1 block 14%[56.1 µM].
Screening O=C1[C@H]2[C@@H](c3ccc(C(F)(F)F)cc3)N[C@]3(CCCN(Cc4ccc(F)cc4)C3=O)[C@H]2C(=O)N1Cc1ccccc1 returned DT40 TDP1 no CPT inconclusive, CtBP-E1A inh 3, Six1-Eya2 inh -1, IL1B secr inh -56* and DT40 TDP1 CPT inconclusive.
Cc1cccc(NS(=O)(=O)c2ccc(Oc3ccccc3)cc2)n1 was read as DT40 TDP1 no CPT inconclusive, CtBP-E1A inh 2, Six1-Eya2 inh -2, IL1B secr inh 59, DT40 TDP1 CPT -18% and TDP1 block 2%.
O=C(CCCn1c(=O)[nH]c2ccsc2c1=O)NCc1cccs1 was read as DT40 TDP1 no CPT -2%, CtBP-E1A inh -1, Six1-Eya2 inh 5, IL1B secr inh 0, DT40 TDP1 CPT 15% and TDP1 block 0%.
Screening CC(C)c1ccc(OCC(=O)NCc2n[nH]c(=O)c3ccccc23)cc1 returned DT40 TDP1 no CPT inconclusive, CtBP-E1A inh 4, Six1-Eya2 inh -4, IL1B secr inh 30, DT40 TDP1 CPT inconclusive and TDP1 block 40µM*.
`Cc1cc(NC(=O)c2ccc(Br)o2)cc(-c2nc3ccccc3o2)c1O` gave TDP1 block 7%.
`Cc1nc2ccccc2c(=O)n1-c1ccc(NC(=O)c2cccc([N+](=O)[O-])c2)cc1` gave DT40 TDP1 no CPT 21µM*, DT40 TDP1 CPT 18µM* and TDP1 block 0%.
`COC(=O)/C=C1\OCc2cccc(C)c21` gave DT40 TDP1 no CPT 20%, CtBP-E1A inh 5, Six1-Eya2 inh 2, IL1B secr inh inconclusive and DT40 TDP1 CPT 31%.
`Cn1ccc2c(-c3ccc(C(C)(C)C)cc3)cc3c(c21)C1CCC3O1` (centres undefined) gave DT40 TDP1 no CPT 23µM*, CtBP-E1A inh -15, Six1-Eya2 inh -18, IL1B secr inh 8 and DT40 TDP1 CPT inconclusive.
Screening CCc1c(C)[nH]c2ccc(C)cc2c1=O returned DT40 TDP1 no CPT inconclusive, CtBP-E1A inh -11, Six1-Eya2 inh 3, IL1B secr inh 10, DT40 TDP1 CPT inconclusive and TDP1 block 9%.
For COc1ccc(C(=O)N/N=C/c2ccccc2OC(=O)c2ccccc2)cc1 the results were DT40 TDP1 no CPT 0.52µM*, CtBP-E1A inh inconclusive, Six1-Eya2 inh -25, IL1B secr inh 117, DT40 TDP1 CPT 0.58µM* and TDP1 block -11%.
For Cc1ccc(Cl)cc1NC(=O)[C@@H]1CCC(=O)N1C1OC(=O)c2ccccc21 (some centres undefined) the results were DT40 TDP1 no CPT -3%, CtBP-E1A inh 9, Six1-Eya2 inh 0, IL1B secr inh 7 and DT40 TDP1 CPT 8%.
`S=c1[nH]nc(-c2ccccc2Br)n1Cc1ccccc1` gave DT40 TDP1 no CPT -2%, Six1-Eya2 inh 6, IL1B secr inh 14, DT40 TDP1 CPT 1% and TDP1 block 3%.
